# Source: PubChem BioAssay (NCI)
# About 79,000 compounds went through this panel and 15% of them were active in at least one assay; those are over-represented in the sample as a whole. Unmarked numbers belong to inactive results. Activity calls are given as the source filed them. Rule as the data show it: active = growth inhibition above about 70%; inactive = the rest.
# Experiments:
# [1] = NCI Yeast Anticancer Drug Screen. Data for the rad50 strain (AID 155);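 also: 0% = growth of vehicle-only cultures of the same strain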; details: S. cerevisiae rad50 strain growth inhibition; at 50.0 µM; stronger effect = higher value
# Method in brief: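 A DNA repair-deficient yeast mutant serves as the test organism; compound-induced growth inhibition is calculated against vehicle-treated cells.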
# [2] = NCI Yeast Anticancer Drug Screen. Data for the mec2-1 strain (AID 157); details: S. cerevisiae mec2-1 strain, at 50.0 µM, stronger effect = higher value
# Method in brief: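 Mutant yeast (mec2-1) grown with compound; growth inhibition relative to vehicle control reported.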
# [3] = NCI Yeast Anticancer Drug Screen. Data for the sgs1 mgt1 strain (AID 161);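 also: 0% = growth of cultures given vehicle only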; details: S. cerevisiae sgs1 mgt1 strain, at 50.0 µM, stronger effect = higher value
# Method in brief: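 This yeast growth screen uses a strain with defined DNA-repair lesions; compound-treated growth is compared with vehicle-treated growth.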
# [4] = NCI Yeast Anticancer Drug Screen. Data for the cln2 rad14 strain (AID 165);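 also: 0% = growth equal to vehicle treated cultures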; details: S. cerevisiae cln2 rad14 strain, at 50.0 µM, stronger effect = higher value
# Method in brief: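 Readout is yeast growth inhibition versus vehicle-treated controls, using a strain with cln2 and rad14 alterations exposed to compound.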
# [5] = NCI Yeast Anticancer Drug Screen. Data for the bub3 strain (AID 167); details: S. cerevisiae bub3 mutant strain, at 50.0 µM, stronger effect = higher value
# Method in brief: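 Inhibition values come from growth of compound-treated mutant yeast normalised to vehicle-treated controls.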
# [6] = NCI Yeast Anticancer Drug Screen. Data for the mlh1 rad18 strain (AID 175); details: S. cerevisiae mlh1 rad18 strain growth inhibition; at 50.0 µM; stronger effect = higher value
# Method in brief: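 Genetically defined yeast (DNA repair-deficient) exposed to compounds; growth inhibition determined relative to vehicle.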
SMILES,growth inhibition [1] [%],growth inhibition [2] [%],growth inhibition [3] [%],growth inhibition [4],growth inhibition [5] [%],growth inhibition [6] [%]
CCC1([N+](=O)[O-])COC2(CCCCC2)OC1,6.95,23.7,-11.4,-1.35%,13.6,-13.1
CC1(C2(C)CC2(Br)Br)CC1(Br)Br (stereo unspecified),11.4,-0.65,11.3,15.8%,-2.5,-0.65
CN1C(=O)CC(c2cccc(C3CC(=O)N(C)C3=O)n2)C1=O (stereo unspecified),-18.6,-23.7,-17.6,-5.8%,-11.7,-13.7
O=C(O)C1C2C=CC(O2)C1C(=O)Nn1cccc1 (stereo unspecified),6.5,-7.5,-17.6,-12.8%,-16.6,-6.75
Cc1cccc(O)c1O,25.2,0.15,23.1,-0.2%,16.8,20.4
[N-]=[N+]=Nc1ccccc1Oc1ccccc1,9.85,-18.1,5.15,17.7%,-16.6,10.5
CC(C)c1nc2c(c(=O)o1)CCS2,-5.5,-5.75,-7.9,-8.1%,-1.4,-11.9
Cc1ccc(N=N/C(=N/NC(=O)c2ccccc2)c2ccc(N(CCC#N)CCC#N)cc2C)cc1,0.85,3.3,-9.65,-16.3%,-3.25,-40
NC(N)=NC(N)=Nc1cnccn1,13.7,6.8,2.5,15.8%,-10.5,15.2
N=C(c1ccc2ccccc2c1)c1ccccc1Cc1ccccc1,17.2,-24.2,6.15,-52.5%,9.35,24.2
Cc1ccccc1NS(=O)(=O)c1c(N)ncn1C,-5.2,3.55,-0.9,-29.3%,-0.65,5.25
Cc1nccc2cccc(CNC(C)C)c12,3.7,2.7,4.1,7%,-11.2,-4.25
CCN(CC)c1ccc(/C=C(\C#N)C(N)=S)cc1,35.4,23.6,45.2,0.85%,15.6,16.5
O=C(O)c1cccnc1-c1ccccc1,-3.95,23.6,-9.85,-4.7%,-12.9,-12.2
OC(CCCN1CCN2CCc3[nH]c4ccccc4c3C2C1)c1ccc(F)cc1 (stereo unspecified),23.9,-1.8,13.7,14.3%,1.3,10.8
CN1CCCC(C(O)c2ccccc2)S1(=O)=O (stereo unspecified),17.2,23.4,-1.3,9.65%,29.4,14.3
COc1cc(OC)c(NC2=CC(c3ccc(Cl)cc3)OC2=O)cc1Cl (stereo unspecified),27.3,1.85,12.8,-3.6%,1.4,17.8
C=C[C@]1(C)C[C@@H](OC(=O)CO)[C@@]2(C)[C@H](C)CC[C@]3(CCC(=O)[C@H]32)[C@@H](C)[C@@H]1O,-28.6,-23.3,14.3,30.2%,-49.4,-2.15
CC(=O)n1c2ccccc2c2nc3ccccc3nc21,0.3,10.4,11.9,-30.9%,-19.6,-14.1
NNC(=O)CC(N)C(N)=O (stereo unspecified),-4.1,3.5,-3.25,13.3%,27.4,16.5
O=[N+]([O-])c1cc(F)c(F)cc1F,-26.9,4.15,-21.1,-32.2%,-14.6,26.9

SMILES,growth inhibition [1] [%],growth inhibition [2] [%],growth inhibition [3] [%],growth inhibition [4],growth inhibition [5] [%],growth inhibition [6] [%]
CCN(CC)CCC(=O)N1CCc2c([nH]c3ccccc23)C1c1cccnc1 (stereo unspecified),-26.9,-18.9,-3.95,-6.7%,-0.1,-28.2
CS/C(=N/N=C(\C)c1ccccn1)[Se][Se]/C(=N/N=C(\C)c1ccccn1)SC,15.7,-1,15.6,29.2%,-2.5,30.9
C[C@@H](C1CC[C@H]2[C@@H]3[C@@H]4O[C@@H]4[C@@]4(O)CC=CC(=O)[C@]4(C)[C@H]3C[C@H](O)[C@]12C)[C@H]1C[C@]2(C)O[C@]2(C)C(=O)O1 (stereo partly specified),1.35,-3.25,-2.9,29.5%,2.65,-48.6
COc1cc([N+](=O)[O-])cc(C=O)c1O,6.8,28.4,0.7,-67.5%,-38.8,11.7
O=C1C(N=Nc2ccc(S(=O)(=O)Nc3ccccn3)cc2)C(=O)N(c2ccccc2)C(=S)N1c1ccccc1,8.8,6.1,8.25,18.3%,-1.25,23.6
CCCCCNC(=O)c1cccc(C)c1,-11.1,-13.2,-7.65,-13.6%,-25.4,-1.2
C/C(CC(=O)CCC(=O)Nc1cccc(C(F)(F)F)c1)=N\NC(=O)NN,-25.8,-16.8,-26.4,1.95%,-13.9,-15.8
COc1ccccc1/C=C1\CCC(CCN2CCOCC2)C1=O (stereo unspecified),44.4,37.7,52.5,58.6%,39.9,41.5
Cc1nn(C(=O)c2ccccc2O)c2c1C(c1ccccc1)SC(N)=N2 (stereo unspecified),16.6,17.6,25.2,-5.25%,30.9,9.3
CC1(C)OC2(C)CCC1C1C2N1C(=O)Nc1cccc2ccccc12 (stereo unspecified),-9,-9.5,-1.35,-6.5%,-3.75,-22.8
Oc1[nH]c2ccccc2c1N=NC1=NCCCCN1,-33.2,-36.5,-6.65,15.7%,-3.35,-14.7
O=C(c1ccc2ccccc2c1)C(Cl)C(Cl)c1ccccc1 (stereo unspecified),-13.2,10.8,-1.55,-15.8%,53.1,-6.15
N#Cc1c(-c2ccco2)cc(-c2ccc(N)cc2)[nH]c1=O,-0.6,4.7,17.7,15.8%,-8.9,6.9
N#CC1(NC2CCCCC2)CCN(Cc2ccccc2)CC1,-5.5,-11.9,-6.1,4.1%,-7.5,-1.75
CCOC(=O)CCC(NC(=O)c1ccc(Nc2nc3cc(C(F)(F)F)ccc3nc2-c2ccccc2)cc1)C(=O)OCC (stereo unspecified),12.9,2.7,12.1,3.9%,-5.35,-37.1
CC(=O)Nc1ccc(/C=N/NC(=O)COCC(=O)N/N=C/c2ccc(NC(C)=O)cc2)cc1,7.8,11.1,0.15,86.3% (active),-3.2,-9.65
C=CC(C/C(C)=N/Nc1ccc([N+](=O)[O-])cc1[N+](=O)[O-])c1ccccc1 (stereo unspecified),-17.7,-4.85,-17.6,-54.4%,-19.6,-8
CC(=O)Nc1ccc(S(=O)(=O)Oc2noc3ccccc23)cc1,9.8,3.45,16.2,11.1%,18.1,23.1
CNNC1=NS(=O)(=O)c2cc(C(=O)OC)c(Cl)cc2S1,8.75,-2.25,-9.9,0.5%,-6,8.25
Cc1cccc(NC(C(=O)O)c2ccccc2)c1 (stereo unspecified),-13.8,8.8,-12.8,-65.2%,26.1,5.45
